Laboratory results published in ChEMBL document CHEMBL1201862, “PubChem BioAssay data set” (2004).
In all, about 44,000 sequences went through this assay and about 2,900 (6.6%) were called active. No stated cut-off is given here; in the data, active = GI50 up to about 1.1 µM and inactive = higher. A selection follows. Entries with a potency or affinity are not part of this list.

Each substance was assayed on NCI/ADR-RES.

| Substance | GI50 [µM] |
| --- | --- |
| CISPLATIN, CHEMBL11359 | 4.93 |
| [Bis(aminomethyl)tetramethylenesilane]dichloropaltinum(II), CHEMBL2146205 | 5.22 |
| [Bis(aminomethyl)tetramethylenesilane]tetrachloropaltinum(IV), CHEMBL2146189 | 5.69 |
| [Bis(aminomethyl)pentamethylenesilane]tetrachloropaltinum(IV), CHEMBL2146204 | 1.91 |
| [Bis(aminomethyl)pentamethylenesilane]dichloropaltinum(II), CHEMBL2146202 | 14.3 |
| [Bis(aminomethyl)dimethylsilane]tetrachloroplatinum(IV), CHEMBL2146190 | 15 |
